D2 ag-1 – D2 dopamine receptor (human) agonism | 340,000 compounds, 0.53% hits | HEK293 T-REx D2 cells, calcium flux agonist mode | activation, % at 2 µM;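 active means activation over 3 SD above normal in the single-dose calcium agonist read, cut at about 30% in these data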
Target sequence (P14416 whole entry, looked up): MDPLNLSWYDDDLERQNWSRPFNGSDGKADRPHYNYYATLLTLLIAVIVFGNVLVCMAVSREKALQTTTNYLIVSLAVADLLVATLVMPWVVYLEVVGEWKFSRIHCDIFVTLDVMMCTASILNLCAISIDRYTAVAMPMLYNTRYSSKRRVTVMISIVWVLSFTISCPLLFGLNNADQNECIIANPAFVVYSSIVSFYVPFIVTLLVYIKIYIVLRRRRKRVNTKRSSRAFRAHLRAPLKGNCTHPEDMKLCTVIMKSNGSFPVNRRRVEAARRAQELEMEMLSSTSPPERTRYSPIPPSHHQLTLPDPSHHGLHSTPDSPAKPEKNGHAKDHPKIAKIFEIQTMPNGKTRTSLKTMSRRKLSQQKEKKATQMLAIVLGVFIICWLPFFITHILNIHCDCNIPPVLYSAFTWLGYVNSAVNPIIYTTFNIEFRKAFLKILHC
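HEK293 Trex D2 cells, tetracycline-induced, o/n 30 C 5% CO2; no-wash Ca dye, RT 30–90 min; 10-cycle baseline, 23 nl cpd added, kinetic Ca read 180 s; agonist hits = positive Ca response.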
D2 PAM-1 – positively modulates the human D2 dopamine receptor allosterically; HEK293 T-REx D2, calcium flux, EC20 dopamine potentiation; potentiation, % at 10 µM; 340,000 compounds, 0.34% hits; AID 485347;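 active means potentiation over 3 SD above the plate norm, cut at about 30% in these data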
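Potentiation of an EC20 dopamine calcium response is measured in a force-coupled, tetracycline-inducible Hek293 Trex D2 line. Compound-only kinetic reads over 180 s flag agonists before dopamine addition.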
D2 antagonist – antagonists of human D2 dopamine receptor; P14416; HEK293 TREx D2 cells, calcium flux, dopamine EC80; inhibition, % at 10 µM; 340,000 compounds, 2% hits; in the data active means inhibition above about 30%; inactive means below that, where a call was filed
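Read-out: kinetic calcium fluorescence (1 cycle/s) in inducible HEK293 T-REx D2 cells after an EC80 dopamine addition that followed 180 s compound preincubation. Loss of the dopamine response indicates antagonism.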
D2 PAM-2 – potentiates the human D2 dopamine receptor allosterically; P14416; DiscoveRx D2 beta-arrestin cells, luminescence, 90 min; 100% = 57 uM dopamine signal; potentiation, % (concentration not given with the values); 360,000 compounds, 0.23% hits; AID 624464; in the data active means potentiation above about 50%; inconclusive means mostly about 30% to 49%
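PathHunter D2 cells, attached overnight at 37 deg C, received compound in DMSO plus dopamine at EC20 (50 nM final) for 90 min at 37 deg C. Beta-arrestin recruitment was read as luminescence after 1 h with detection reagent at ambient temperature.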
D2 ag-2 – human D2 receptor agonism in beta-arrestin assay; P14416; activation, % (concentration not given with the values); DiscoveRx PathHunter D2 beta-arrestin, luminescence, 90 min; 100% = 57 uM dopamine signal; 360,000 compounds, 0.084% hits; AID 624465; in the data active means activation above about 40%; inconclusive means between about 15% and that limit
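Agonist mode: compounds alone added to overnight-plated D2 PathHunter cells for 90 min at 37 C, with 57 uM final dopamine (EC100) defining full response. Beta-arrestin recruitment detected by chemiluminescent reagent, read after 1 h at ambient temperature.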
A number is an active result; i = inactive; ? = inconclusive; nt = not tested or not shown. The list is not random: actives were taken first. Their share in the collection is about 2.4%.

SMILES	D2 ag-1	D2 PAM-1	D2 antagonist	D2 PAM-2	D2 ag-2
Fc1ccc(-n2nc(-c3ccccc3)c3cnc4ccccc4c32)cc1Cl	i	i	nt	nt	nt
COc1ccc(OC)c(C2CC(=O)N(c3cccc(C)c3)C3=C2C(=O)OC3)c1 (stereo unspecified)	i	i	nt	nt	nt
COc1ccc(Cl)cc1NC(=S)N1CCN(c2ccccn2)CC1	i	i	35	i	i
O=[N+]([O-])c1cc(-c2nnc(C34CC5CC(CC(C5)C3)C4)o2)cc([N+](=O)[O-])c1	i	i	i	145	?
COC(=O)c1ccccc1NC(=O)NC1CCN(Cc2ccccc2)CC1	i	i	63.9	i	i
S=c1[nH]c(-c2ccccc2)cn1/N=C/c1ccccc1Br	i	i	i	i	i
CC(C)(C)CC(=O)Nc1ccc(S(=O)(=O)N2CCCC2)cc1	i	43.5	i	i	i
Cc1ccc(OC2CCN(C(=O)[C@H]3O[C@@H](n4ccc(N)nc4=O)[C@H](O)[C@@H]3O)CC2)cc1	nt	nt	nt	i	i
CCCCNCCCOc1cc(Cl)ccc1Cl	i	i	56	i	i
Cc1cc(C(=O)CSc2nc3ccccc3c(=O)[nH]2)c(C)n1C	i	38.6	i	i	i
CCn1c2ccccc2c2cc(NC(=O)Cc3ccc(S(=O)(=O)N4CCOCC4)s3)ccc21	i	i	36	i	i
COc1ccc(CN(C)C[C@@H]2OCc3cnnn3CCCC(=O)N([C@@H](C)CO)C[C@H]2C)cc1	nt	nt	nt	i	i
CCOc1ccc(NC(=O)c2cc(=O)c3ccc(C)c(C)c3o2)cc1	nt	i	nt	nt	nt
CC(C)C(C)(C#N)NC(=O)CSc1ncnc2sc(-c3ccccc3)cc12 (stereo unspecified)	i	i	31.0	i	i
CC(C)(C)C(=O)N1CCc2cc(-c3csc(N)n3)ccc21	i	33	i	i	i
Cc1nc(CC(=O)Nc2ccc(N(C)C)cc2)cs1	i	i	nt	nt	nt
CCn1c(SCC(=O)c2[nH]c(C)c(C(C)=O)c2C)nnc1-c1cccs1	i	i	98.8	i	i
CC(C)CN(C(=O)c1cccc(S(=O)(=O)N2CCN(c3ccc(F)cc3)CC2)c1)C1CCS(=O)(=O)C1 (stereo unspecified)	i	i	35	i	i
COc1ccc(N2CCN(S(=O)(=O)c3ccc(OC)c(-c4noc(C)n4)c3)CC2)cc1	i	i	nt	nt	nt
COc1ccc(S(=O)(=O)N2CCOCC2)cc1NC(=O)c1cc2ccccc2o1	i	i	i	i	i
CCOc1ccccc1NS(=O)(=O)c1ccc(N2CCCCS2(=O)=O)cc1	nt	i	nt	nt	nt
CCCCC(=O)N/N=C/c1ccc(N2CCOCC2)c([N+](=O)[O-])c1	i	i	59	i	i
COc1ccc2c(c1)OC[C@H]1[C@H]2N2C(=O)CN(Cc3ccc(C)cc3)C(=O)[C@@]2(C)[C@H]1c1ccccc1	i	i	i	i	i
OC(CNCC1COc2ccccc2O1)COc1ccc(Cl)cc1 (stereo unspecified)	33.2	i	104.5	i	i
O=C1/C(=C/C=C/c2ccco2)SC(=S)N1NS(=O)(=O)c1ccccc1	i	i	41.7	i	i
SMILES	D2 ag-1	D2 PAM-1	D2 antagonist	D2 PAM-2	D2 ag-2
CC(C)(C)c1ccc(C(=O)NCCCNC(=O)c2ccco2)cc1	i	i	i	i	i
NC(=Nc1ccc(Cl)cc1)c1ccccc1	i	i	34	i	i
CC(O)(Cc1ccccn1)Cc1ccccn1	nt	nt	nt	i	i
COc1ccc(Cl)cc1NC(=O)C(C)N1CCN(C/C=C/c2ccccc2)CC1 (stereo unspecified)	i	i	i	i	i
O=C(O)c1nc(-c2ccccc2)n(-c2cccc(C(F)(F)F)c2)n1	i	43.8	i	i	i
O=C(c1ccc(Br)o1)N1CCN(CCc2ccncc2)CC1	i	i	i	i	i
Cc1ccccc1NC(=O)Nc1nnc([C@@H]2C[C@H](O)[C@@H](CO)O2)s1	nt	nt	nt	i	i
O=C1NC(=Nc2ccccc2)SC1Cc1ccccc1 (stereo unspecified)	i	41	i	i	i
Cc1ccc(Cn2c(N3CCN(C)CC3)nc3c2c(=O)[nH]c(=O)n3C)cc1	i	i	i	i	i
Cc1cc2oc(=O)cc(CN3CCCCC3C)c2cc1Cl (stereo unspecified)	i	i	i	i	i
COc1ccc(Cl)cc1Cn1c(C)c(C(=O)NCc2cccc(Cl)c2)sc1=O	nt	nt	nt	i	i
